This is a sample that favours compounds with a hit; in the whole collection about 1.1% have one here.
MazEF act = activators of E. coli MazEF toxin-antitoxin RNase, primary screen, biochemical, fluorescence, uHTS. AID 504720, 2011. activation, % at 20 µM. actives 0.32% (n = 350,000). FAM/BHQ RNA-DNA oligo cleavage fluorescence, 5 h. Endoribonuclease toxin MazF (Escherichia coli (strain K12)), P0AE70; in the data active means activation above about 50%
Target sequence (P0AE70 whole entry, looked up): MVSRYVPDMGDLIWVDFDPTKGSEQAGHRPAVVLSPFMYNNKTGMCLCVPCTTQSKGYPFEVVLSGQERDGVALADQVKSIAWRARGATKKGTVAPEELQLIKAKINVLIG
Y pestis TopoI = Yersinia pestis topoisomerase I inhibitors, primary screen, biochemical, cleavage product accumulation, plate reader, single point; Y. pestis Topo-I cleavage product accumulation; activity, % at 10 µM; AID 504884, 2011; actives 0.064% (n = 360,000); in the data active means activity above about 50%, passing the limit was not always enough
3CLpro inhibitor = SARS-CoV 3CLpro protease inhibitors, primary screen, biochemical, quenched FRET | actives 0.14% (n = 290,000) | recombinant SARS-CoV 3CLpro, quenched FRET peptide cleavage | inhibition, % at 6 µM | Replicase polyprotein 1ab (Severe acute respiratory syndrome coronavirus), P0C6X7 | AID 1706, 2009; in the data active means inhibition above about 12%
Mtb BioA inh = M. tuberculosis BioA enzyme inhibitors, primary screen, biochemical, plate reader, single point, HTS. AID 602481, 2012. actives 0.096% (n = 360,000). inhibition, % at 9.99 µM. purified M. tuberculosis BioA enzyme. 7,8-diaminopelargonic acid synthase BioA (Mycobacterium tuberculosis); in the data active means inhibition above about 40%
BJeLR viability = MLPCN primary cell-based screen for lethality selective to Ras in HRASV12 cells. BJeLR (HRASV12) viability, CellTiter-Glo ATP luminescence, 48 h. inhibition, % (no concentration beside the values). actives 0.17% (n = 300,000). AID 1554, 2009; in the data active means inhibition above about 50%
PfHsp40 rescue = rescue of yeast from PfHsp40 toxicity, primary screen, S. cerevisiae, ATP luminescence. S. cerevisiae expressing PfHsp40, growth rescue. growth rescue, % at 12.5 µM. actives 0.68% (n = 340,000); in the data active means growth rescue above about 28%, passing the limit was not always enough;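 further: yeast W303a lacking pdr1 and pdr3 grown in galactose medium; growth measured after three days at 30 °C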
* = called active by the depositor; x = no result given; + = active, no number.

SMILES	MazEF act	Y pestis TopoI	3CLpro inhibitor	Mtb BioA inh	BJeLR viability	PfHsp40 rescue
Cc1cc2c(cc1C)CSC(c1ccccc1O)SC2	-1	-16	5	x	1	12
CCC(=O)N1CCN(c2nc(CC)nc3sc4c(c23)CCCC4)CC1	2	18	3	17	0	-1
Cc1ccc(S(=O)(=O)N/N=C2/CCCCC2C2CCCCC2)cc1[N+](=O)[O-] (stereo not drawn)	1	22	5	x	-1	-1
COc1ccccc1S(=O)(=O)N[C@H]1CC[C@H](CC(=O)N2CCOCC2)O[C@@H]1CO	x	x	x	-1	x	x
Cc1ccc(S(=O)(=O)NCCC(C)C)cc1[N+](=O)[O-]	9	4	-4	x	-3	2
C[C@@H]1CCCCO[C@H](CN(C)C(=O)C2CCCCC2)[C@H](C)CN([C@H](C)CO)C(=O)c2cc(NS(C)(=O)=O)ccc2O1	x	x	x	-2	x	x
O=C(C[C@H]1CC[C@H](NC(=O)Nc2ccc(C(F)(F)F)cc2)[C@@H](CO)O1)NCc1ccccn1	x	x	x	0	x	x
O=C(CSc1nnc(SCc2ccc(Cl)cc2)s1)N/N=C/c1c[nH]c2ccccc12	64*	-5	-3	x	-2	0
C[C@@H]1CCCCO[C@H](CN(C)Cc2ccccc2)[C@H](C)CN([C@@H](C)CO)C(=O)c2cc(NC(=O)C3CCCCC3)ccc2O1	x	x	x	1	x	x
CC=Cc1ccc2n(c1=O)C[C@@H]1[C@@H](CO)[C@H](C(=O)NCC3CC3)N(Cc3cccnc3)[C@H]21 (mixture of isomers)	x	x	x	-3	x	x
Cc1ccc(NC(=S)N/N=C/c2ccc([N+](=O)[O-])s2)cc1	13	-26	-3	1	-10	211*
O=C(C1CC1)N1CC[C@H]2[C@H](CO)Nc3ccc(-c4cccc(F)c4)cc3[C@H]21	x	x	x	24	x	x
Cc1cccc(CN2C(=O)N/C(=C/c3ccc(C)s3)C2=O)c1	190*	1	3	x	11	1
C[C@@H]1CN([C@@H](C)CO)C(=O)Cc2cc(NS(C)(=O)=O)ccc2O[C@@H]1CN(C)Cc1ccc(Oc2ccccc2)cc1	x	x	x	-2	x	x
C[C@H](CO)N1C[C@H](C)[C@H](CN(C)C(=O)c2ccccc2F)Oc2ncc(-c3cncnc3)cc2C1=O	x	x	x	-5	x	x
C=CC[n+]1c(/C=C2\C=Cc3cc(C)ccc3N2CC)ccc2ccccc21	20	0	-1	x	26	277*
CC1=C(C(=O)NC2CC(C)(C)Cc3c2cnn3-c2cccc(F)c2)OCCO1 (stereo not drawn)	4	16	6	58*	0	4
Cc1ccc(S(=O)(=O)N[C@@H]2CC[C@H](CCNC(=O)C3CCC3)O[C@@H]2CO)cc1	x	x	x	3	x	x
CC(C)C(=O)N1CCN(c2nc(-c3ccc(Cl)cc3)cs2)CC1	2	53*	0	x	-7	2
Cc1cc(NC(=S)Nc2ccc(C)c(Cl)c2)n[nH]1	7	-1	7	x	9	57*
O=C(CSc1ccc(-c2ccccn2)nn1)c1ccc([N+](=O)[O-])cc1	6	6	-4	x	14	95*
CC(C)CC(=O)/C=C/n1c(=S)oc2ccccc21	-1	2	0	-3	4	-1
CC1(C)CC(=O)C2=C(C1)OC(N)=C(C#N)[C@@H]2c1ccccc1[N+](=O)[O-]	78*	-4	-7	-1	11	0
O=C(CC(=O)Nc1ccccc1C(=O)O)NNC(=O)Cc1ccccc1	2	8	-2	10	5	1
C=CCC1c2cccc(C(=O)O)c2C(=O)N1c1cccc(C)c1 (stereo not drawn)	1	7	-3	0	-13	159*
SMILES	MazEF act	Y pestis TopoI	3CLpro inhibitor	Mtb BioA inh	BJeLR viability	PfHsp40 rescue
CC=Cc1ccc2n(c1=O)C[C@@H]1[C@@H](CO)[C@H](C(=O)N[C@H](C)c3ccccc3)[C@H]2N1CC1CC1 (mixture of isomers)	x	x	x	0	x	x
C=CC[C@@H](Cc1ccc(F)cc1)C(=O)OC[C@@H]1CCCN1C(=O)[C@H](CC=C)CC(=O)N(CCO)Cc1ccccc1	4	16	x	-2	x	37*
C[C@@H]1CN([C@H](C)CO)C(=O)c2cc(-c3ccccc3)cnc2O[C@@H]1CN(C)Cc1ccccn1	x	x	x	-6	x	x
CCCCOc1ccc(OCCCC)c2c1NC1(N2)C(=O)N(C(C)=O)c2ccccc21	105*	-9	0	-1	5	1
Cc1ccc(C)c(NS(=O)(=O)c2ccc(NC(=O)CSc3ccc(Cl)cc3)cc2)c1	4	-1	0	x	-6	-2
C/C=C/c1ccc2c(c1)O[C@H](CN(C)C(=O)c1cnccn1)[C@@H](C)CN([C@@H](C)CO)S2(=O)=O	x	x	x	3	x	x
O=C(O)CC/C(=C\c1ccc(Cl)c([N+](=O)[O-])c1)c1nc2ccccc2s1	-2	1	5	x	12	0
CNC(=O)C[C@@H]1CC[C@H]2[C@@H](COC[C@H](O)CN2S(=O)(=O)c2ccccc2Cl)O1	x	x	x	1	x	x
COc1ccc(F)cc1CN1CCN(C(=O)CCC(=O)Nc2nnc(CC(C)C)s2)CC1	-1	47	-6	-1	62*	-1
Cn1nnc2cc(C(=O)Nc3ccccc3)ccc21	11	-14	5	1	-4	-2
O=[N+]([O-])c1cccc(C=NNc2ccc3ccccc3n2)c1O	2	-14	x	x	x	241*
Cc1ccc(SCCC(=O)N2CCCC2)cc1	-4	-2	-4	0	1	42*
COc1cccc(CCNc2ccc(N3C(=O)CC(C)C3=O)cc2[N+](=O)[O-])c1 (stereo not drawn)	7	24	3	-1	7	3
O=C(/C=C/c1ccccc1Cl)c1ccccc(=O)c1O	-19	-6	0	x	26	64*
CCOc1ccccc1NC(=O)Cn1cnc2c(cnn2-c2ccc(C)c(C)c2)c1=O	162*	0	0	-1	-5	-1
COC(=O)c1c(Cl)c2n3ccccc3c(C)c(-c3ccccc3)c-2c1C(=O)OC	-53	-8	-9	-5	9	0
C[C@@H]1CN([C@H](C)CO)C(=O)c2cc(NC(=O)c3ccncc3)ccc2O[C@@H](C)CCCCO[C@H]1CN(C)C(=O)Nc1ccc2c(c1)OCO2	x	x	x	-3	x	x
